Among all 2,300 compounds or so, about 1,200 (52%) were called active. Not shown: some 34% with an inconclusive outcome. Calls follow the shape of the dose curve; as a rule, active = well fitted inhibition curve with a large enough effect; inconclusive = small, poorly fitted or top-dose-only effect, or effect the other way; inactive = no such curve, though single readings can be large or run the other way. So high a share suggests a set chosen from earlier hits. Some of the results follow.
Potency is read from the fitted curve at half-maximal effect.

The experiment in a line: Confirmation screen for delayed death inhibitors of the malarial parasite plastid, 48 hour incubation. Also: nearly all actives have a fitted effect of over 65% in size. Conditions: P. falciparum-infected erythrocytes, luciferase growth; series mostly up to 28.7 µM. Put shortly: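 Single-generation (48 h, 37 C) exposure of integrated firefly luciferase-reporter P. falciparum in red cells, 0.1% parasitemia at 2% hematocrit, Albumax-supplemented RPMI. Falling luciferase signal marks parasite growth inhibition.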
As to `CC(=O)N(C)C1=C(N2CCOCC2)C(=O)c2ccccc2C1=O`, the Potency is 0.631 µM (active).

For the compound `COc1ccc(-c2cc(C(=O)N/N=C/c3ccc4c(c3)OCO4)c3ccccc3n2)c(OC)c1`, the Potency is 7.94 µM (active).

For `COc1ccc(/C=C/C(=O)NC(=S)NN2CCCCC2c2cccnc2)cc1` (configuration not stated), the Potency was 12.6 µM (active).

As to `Cc1ccc(NC(=O)CN2C(=O)S/C(=C\c3ccccn3)C2=O)cc1C`, the Potency entry was “inactive”.

`COc1cc([N+](=O)[O-])c(OC)cc1SCc1n[nH]c(=S)n1-c1ccc(F)cc1`: the Potency was 14.1 µM (active).

On to `Cc1cc(C)n(CC(O)COc2ccccc2)n1` (configuration not stated), for which the Potency is 2 µM (active).

For `Cc1ccc(-c2nnc(N3CCOCC3)c3ccccc23)cc1S(=O)(=O)NCC1CCCO1` (configuration not stated), the Potency is 7.08 µM (active).

Take `CCc1ccc(/C=C/c2c[nH]c3ccccc23)[n+](CC)c1`: the Potency was 0.126 µM (active).

As to `Cc1c(C(c2ccc(Br)cc2)c2c(C)n(C)n(-c3ccccc3)c2=O)c(=O)n(-c2ccccc2)n1C`, the Potency is 12.6 µM (active).

On to `COCCN(C(=O)c1ccccc1F)c1nnc(-c2ccc(OC)cc2)s1`, for which the Potency is 10 µM (active).

Consider `O=C/C=C/c1c(-c2ccccc2)cc2oc3ccccc3cc1-2`, for which the Potency entry is “inactive”.

Take `CCCCCCCNC(=O)C1(CC2CC(c3ccc(Cl)cc3)=NO2)CCN(C(=O)Cc2ccc(F)cc2)CC1` (configuration not stated): the Potency is 11.2 µM (active).

For the compound `CCCCN(CCCNC(=O)c1ccc(CS(=O)(=O)c2ccc(OC)cc2)o1)Cc1ccccc1`, the Potency was 12.6 µM (active).

With `COc1cccc(CN(C(=O)c2ccccc2Br)C2CCS(=O)(=O)C2)c1` (configuration not stated), the Potency is 15.8 µM (active).

As to `Cc1ccc[n+](CC(=O)Nc2ccc(N(C)C)cc2)c1`, the Potency entry was “inactive”.

As to `O=C(CCN1C(=O)/C(=C\c2ccc(F)cc2)SC1=S)Nc1ccccc1`, the Potency result is “inactive”.

For the compound `CCC1CCC(C(=O)NC(CCSC)C(=O)NCCN(CC(C)C)CC(C)C)CC1` (configuration not stated), the Potency is 12.6 µM (active).

For `CCCCCCCn1c(=O)c(C(=O)OC)c(N)c2ccccc21`, the Potency was 12.6 µM (active).

With `Cc1ccc(C(=O)NNc2c3ccccc3nc3ccccc23)cc1`, the Potency is 15.8 µM (active).

Turning to `Cc1nn(C)c(C)c1C(C)NC(=O)c1ccc(OC2CCN(Cc3ccccn3)CC2)cc1` (configuration not stated), the Potency result is “inactive”.

In the case of `Cc1ccc(-c2csc3ncn(CC#N)c(=O)c23)cc1C`, the Potency result was “inactive”.

For the compound `COc1cccc2sc(Nc3nnc(-c4ccccc4Cl)o3)nc12`, the Potency was 12.6 µM (active).

Regarding `Cc1cc(C)cc(NC(=O)c2cccnc2)c1`, the Potency result was “inactive”.

Turning to `Cc1cc(Br)ccc1NC(=O)CNC(=O)Cn1ncc(Cl)c(Cl)c1=O`, the Potency was 12.6 µM (active).

As for `CCOC(=O)C1CCN(c2c(NCc3ccc(C(=O)NCCC(C)C)cc3)c(=O)c2=O)CC1`, the Potency is 2.24 µM (active).

Take `C(=N\N(c1ccccc1)c1ccccc1)/c1ccccn1`: the Potency result was “inactive”.

In the case of `CCc1ccc(NC(=O)CN(c2cc(C)cc(C)c2)S(=O)(=O)c2c(C)[nH]c(=O)[nH]c2=O)cc1`, the Potency is 12.6 µM (active).

Take `CCN1C(=O)c2ccccc2Sc2ccc(C(=O)NCCCN3CCCCC3)cc21`: the Potency is 12.6 µM (active).

Take `CC(c1ccco1)N(C(=O)c1cc(Cl)cc(Cl)c1)c1ccccn1` (configuration not stated): the Potency was 11.2 µM (active).

With `COc1ccc2c(CC(=O)OCC(=O)Nc3cccc(S(N)(=O)=O)c3)coc2c1`, the Potency result is “inactive”.

`COc1ccc(OC)c(CNC(=O)c2ccc(C)c(NC(=O)C3=C(C)OCCS3)c2)c1`: the Potency is 12.6 µM (active).

As for `CCN(CC(=O)Nc1ccc(S(=O)(=O)N2CCOCC2)cc1)Cc1ccccc1`, the Potency was 12.6 µM (active).

On to `C=CCN=c1scc(-c2ccc(F)cc2)n1/N=C/c1ccccn1`, for which the Potency was 6.31 µM (active).

Regarding `COc1cccc(NC(=O)C2CCN(S(=O)(=O)c3ccc4[nH]c(=O)oc4c3)CC2)c1`, the Potency entry is “inactive”.

On to `COc1ccccc1-c1cc(C(=O)N/N=C/c2ccc(C)o2)c2ccccc2n1`, for which the Potency result is “inactive”.

With `CCOC(=O)C1=C(C)NC(C)=C(C(=O)OCC)C1c1cc(N)ccc1OC(F)F`, the Potency was 5.62 µM (active).

Take `Cc1cccc(CN2C(=O)c3ccccc3S(=O)(=O)c3ccc(C(=O)NCCCN4CCCC4)cc32)c1`: the Potency was 3.98 µM (active).

As for `Cn1nccc1C(=O)N1CCc2c([nH]c3ccccc23)C1c1ccc(F)cc1` (configuration not stated), the Potency was 7.94 µM (active).

Take `Cc1ccc(C)c(-c2nnc(OCC(=O)Nc3cc(C)on3)c3ccccc23)c1`: the Potency was 14.1 µM (active).

As for `COC(=O)c1ccc(NC(=O)c2cccc(NC(=O)c3ccccc3)c2)cc1`, the Potency is 8.91 µM (active).

For `CCO[C@H]1OC(C(=O)N2CCN(Cc3ccccc3)CC2)=C[C@@H](c2ccc(C(F)(F)F)cc2)[C@@H]1CCCO`, the Potency was 4.47 µM (active).

Regarding `Fc1ccccc1N1CCN(c2ncnc3nc[nH]c23)CC1`, the Potency entry was “inactive”.

As for `CC[n+]1ccc(/C=C/c2c[nH]c3ccccc23)cc1`, the Potency is 0.355 µM (active).

Turning to `CSc1nnc(C)c(=O)[nH]1`, the Potency result is “inactive”.

On to `CCCCCCC1C(C#N)=C(N)OC2=C1C(=O)CCC2` (configuration not stated), for which the Potency result was “inactive”.

As to `O=C(C[n+]1ccccc1)Nc1ccc(Cl)c([N+](=O)[O-])c1`, the Potency was 12.6 µM (active).

Regarding `CCOc1ccc(CCNC(=O)COC(=O)c2ccc(C)s2)cc1OCC`, the Potency was 10 µM (active).

As to `CSc1ccccc1OCc1cc(C(=O)N(C)CCc2c(C)n[nH]c2C)no1`, the Potency was 12.6 µM (active).

On to `CN(C)CCn1c(=O)n(Cc2ccco2)c(=O)c2c3c(sc21)CCCCC3`, for which the Potency is 12.6 µM (active).

For `O=C(Cc1cn2ccsc2n1)Nc1nc2c(s1)CCCC2`, the Potency entry was “inactive”.

In the case of `COc1ccccc1NC(=O)c1ccc2nc(-c3ccccc3)c(-c3ccccc3)nc2c1`, the Potency result is “inactive”.

Take `O=C1/C(=C/c2ccccc2F)SC(=S)N1CC(=O)N1CCCCC1c1cccnc1` (configuration not stated): the Potency is 14.1 µM (active).

Regarding `CCCNC(=O)C(Cc1ccc(F)cc1)NC(=O)c1ccccc1` (configuration not stated), the Potency was 10 µM (active).

Regarding `CCCCCCCNC(=O)C1(CC2CC(c3ccc(Cl)cc3)=NO2)CCN(C(=O)C2CCCC2)CC1` (configuration not stated), the Potency was 14.1 µM (active).

Turning to `CCOC(=O)C1CCN(C(=O)C(=O)Nc2ccc3nc4n(c(=O)c3c2)CCCCC4)CC1`, the Potency was 14.1 µM (active).

In the case of `CCn1c(/C=C/N(C(C)=O)c2ccccc2)[n+](CC)c2ccc(Cl)cc21`, the Potency was 2.82 µM (active).

`Cc1cc(C)n2nc(SCC(=O)N3CCN(c4ccc(F)cc4)CC3)nc2n1`: the Potency is 12.6 µM (active).

Take `Clc1cccc(CN2CCc3c([nH]c4ccccc34)C2)c1`: the Potency is 12.6 µM (active).

For `NC(=O)CC(NC(=O)Cc1ccc(Br)cc1)c1ccc(NC2CC3CCC2C3)c([N+](=O)[O-])c1` (configuration not stated), the Potency is 15.8 µM (active).

As for `Cc1[nH]c(=O)[nH]c(=O)c1S(=O)(=O)N1CCCC(C(=O)N2CCN(c3cccc(C(F)(F)F)c3)CC2)C1` (configuration not stated), the Potency was 12.6 µM (active).

As for `O=C(NCc1ccc2c(c1)OCO2)c1nc(S(=O)(=O)Cc2ccccc2)ncc1Cl`, the Potency result is “inactive”.

Regarding `Cc1ccc(C)c(-c2cc(C(=O)NNC(=S)NCC(C)C)c3ccccc3n2)c1`, the Potency is 14.1 µM (active).

On to `COc1ccc(C)c2sc(NC(=O)CCS(=O)(=O)c3ccccc3)nc12`, for which the Potency result was “inactive”.

Regarding `CC(C)C1N=C(c2ccc3c(c2)OCO3)CC(c2ccccc2O)N1` (configuration not stated), the Potency is 12.6 µM (active).

On to `CN(C)S(=O)(=O)c1ccc(Cl)c(NC(=O)CN2C(=O)NC(C)(C3CC3)C2=O)c1` (configuration not stated), for which the Potency is 14.1 µM (active).

As to `O=C(/C=C/c1ccncc1)c1ccc2c(c1)OCCO2`, the Potency is 12.6 µM (active).

Consider `CC(C)N1C/C(=C/c2ccsc2)C(=O)/C(=C/c2ccsc2)C1`, for which the Potency was 5.01 µM (active).

Turning to `Cc1[nH]c2ccccc2c(=O)c1C(=O)/C=C/c1ccccc1`, the Potency is 6.31 µM (active).

Consider `CCCC1O[C@@H]2CC3C4CCC5=CC(=O)C=C[C@]5(C)C4C(OC(C)=O)C[C@]3(C)[C@]2(C(=O)COC(C)=O)O1` (some centres not stated), for which the Potency was 7.08 µM (active).

Take `O=C(CCl)Nc1cccc2ncccc12`: the Potency was 4.47 µM (active).

With `CC1CCCC(NC(=O)c2cc(-c3ccncc3)nc3ccccc23)C1C` (configuration not stated), the Potency was 11.2 µM (active).

On to `CN(CCC#N)C(=O)COC(=O)c1ccc2[nH]c3c(c2c1)CCCC3`, for which the Potency entry is “inactive”.

For `CCOC(=O)c1ccc2c(c1)n(CC)c(/C=C/N(C)c1ccccc1)[n+]2CC`, the Potency is 0.447 µM (active).

As for `CC(C)N1CCC2(CC1)N=C(c1ccc3c(c1)OCO3)CC(c1cc(Cl)ccc1O)N2` (configuration not stated), the Potency was 2.82 µM (active).

As for `CCOc1ccc(-c2cc(C(=O)N/N=C(\C)c3cccnc3)c3ccccc3n2)c(OCC)c1`, the Potency was 14.1 µM (active).

Regarding `Cc1ccc2c(c1)cc(C(=O)NCc1ccccc1)n2C`, the Potency entry was “inactive”.

On to `Cc1occc1C(=O)NC1CCCN(Cc2ccc(CC(C)C)cc2)C1` (configuration not stated), for which the Potency is 14.1 µM (active).

For the compound `O=c1c(Cl)c(Cl)cnn1Cc1nnc(-c2ccc(Cl)cc2)o1`, the Potency is 14.1 µM (active).

On to `Nc1cccc2c1C(=O)N(C(=O)/C=C/c1ccc(F)cc1)C2=O`, for which the Potency entry is “inactive”.

As for `CC(C)Oc1ccccc1-c1cc(C(=O)N/N=C/c2cccnc2)c2ccccc2n1`, the Potency is 11.2 µM (active).

Turning to `CN1C[C@@H]2C[C@H]1CN2c1cc2c(cc1F)c(=O)c(C(=O)O)cn2C1CC1`, the Potency was 3.55 µM (active).

With `COc1cc(/C=C2\COC/C(=C\c3ccc(O)c(OC)c3)C2=O)ccc1O`, the Potency is 6.31 µM (active).

For `Cc1nn(-c2ccccc2)c(N2CCCC2)c1/C=N/NC(=O)c1ccccc1O`, the Potency is 5.01 µM (active).

As for `O=C(Cn1c(=O)sc2ccccc21)Nc1nc2c(s1)CCCC2`, the Potency entry was “inactive”.

Regarding `CCCNC(=O)c1nnsc1S(=O)(=O)c1ccc(Cl)cc1`, the Potency result was “inactive”.

Consider `O=C(O)c1ccc(/C=N/NC(=O)c2ccc3c(c2)OCCO3)cc1`, for which the Potency result was “inactive”.

`CC1CCN(C(=O)Cn2c(=O)oc3cc(S(=O)(=O)N4CCCCC4)ccc32)CC1`: the Potency was 15.8 µM (active).

As for `Cc1cccc(C2Nc3ccccc3C(=O)N2c2ccccc2)n1` (configuration not stated), the Potency result was “inactive”.

In the case of `Cn1c(=O)c([N+](=O)[O-])c(-n2ccnc2)c2ccccc21`, the Potency was 12.6 µM (active).

In the case of `CC1CCN(CCNC(=O)C2CCN(S(=O)(=O)c3cccc4nsnc34)CC2)CC1`, the Potency was 14.1 µM (active).

For `O=C(CCl)Nc1cccc(Oc2cnccn2)c1`, the Potency was 4.47 µM (active).

Regarding `CC(C)C(=O)N1CCN(c2ccc(NC(=O)c3ccco3)cc2Cl)CC1`, the Potency was 7.94 µM (active).

The values above are taken from PubChem BioAssay AID504850 (National Center for Advancing Translational Sciences (NCATS), 2011).
